Source: PubChem
Shown are actives, neighbours in structure and some others; about 18% of the full set was active somewhere.
TGFb inhibitor = inhibitors of TGF-b signaling; actives 1.2% (n = 410,000); Potency, µM (titrated, usually from 46.1 µM), inactives show top-dose activity, negative = inhibition, hits mostly inhibitors; HepG2 CAGA-GFP TGF-b/SMAD3 reporter, GFP fluorescence, 18 h; TGF-beta stimulated, 500 pg/mL final; also: potency is read from the fitted curve at half-maximal effect; % is scaled to controls: 0 for no effect and ±100 for the full control effect; nearly all actives have a fitted effect of over 65% in size
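Cell-based qHTS in HEPG2 carrying a CAGA-GFP Smad reporter; compounds added before 500 pg/mL final TGF-beta, 18 h incubation at 37 degrees C, GFP fluorescence quantified per cell by imaging cytometry.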
DT40 TDP1 no CPT = qHTS for Inhibitors of human tyrosyl-DNA phosphodiesterase 1 (TDP1): qHTS in cells in absence of CPT; AID 686978, 2013; Potency, µM (top dose mostly 46.2 µM), without a hit: at the top dose activity change, negative = growth inhibition, hits mostly inhibitors; DT40 Tdp1-/- hTDP1 cells, no CPT, ATP luminescence, 48 h; actives 15% (n = 420,000); also: potency is read from the fitted curve at half-maximal effect; % is scaled to controls: 0 for no effect and ±100 for the full control effect; nearly all actives have a fitted effect of over 55% in size
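Camptothecin absent (DMSO only). Human TDP1-complemented DT40 knockout cells, 400 cells/well, 37 °C for minimum 48 hr; ATP measured via CellTiter-Glo, 30 min dark incubation, luminescence.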
IL-1B inflam inh = blocks inflammasome-driven IL-1 beta release; THP-1 LPS/ATP IL-1B secretion, AlphaLISA, 16 h; stronger effect = lower value; actives 4.7% (n = 360,000); activity change, % at 57.5 µM; in the data active = activity change below about -50%; inconclusive = mostly about -30% to -49%; also: % is scaled to controls: 0 for no effect and ±100 for the full control effect
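THP-1 cells pretreated 1 hr with compounds (up to 57.5 uM final), then stimulated with LPS (250 ng/mL final) plus ATP (1.25 mM final); secreted IL-1B measured by AlphaLISA after 16 hr, decreased signal indicating inhibition.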
DT40 TDP1 CPT = DT40-hTDP1 cell growth loss with CPT; chicken DT40 Tdp1-/-;hTDP1 cells + 20 nM CPT, ATP luminescence, 48 h; Potency, µM (titrated, usually from 46.2 µM), without a hit: at the highest dose activity change, negative = growth inhibition, usual class: inhibitors; actives 12% (n = 420,000); AID 686979; also: potency is read from the fitted curve at half-maximal effect; % is scaled to controls: 0 for no effect and ±100 for the full control effect; nearly all actives have a fitted effect of over 55% in size
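Chicken DT40 Tdp1-/- cells stably complemented with human TDP1 were seeded at 400 cells/well in medium containing 20 nM camptothecin, exposed to pin-transferred compounds, and grown at 37 °C for at least 48 hr. Viability was read as ATP luminescence.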
TDP1 block = inhibitors of human tyrosyl-DNA phosphodiesterase TDP1 | actives 0.28% (n = 350,000) | Potency, µM (highest dose often 130 µM), for the others: at the top dose activity change, negative = inhibition, actives largely listed as inhibitors | AID 485290 | recombinant TDP1, AlphaScreen DNA substrate cleavage | Q9NUW8; also: potency is read from the fitted curve at half-maximal effect; % is scaled to controls: 0 for no effect and ±100 for the full control effect; nearly all actives have a fitted effect of over 40% in size
Target sequence (Q9NUW8 whole entry, looked up): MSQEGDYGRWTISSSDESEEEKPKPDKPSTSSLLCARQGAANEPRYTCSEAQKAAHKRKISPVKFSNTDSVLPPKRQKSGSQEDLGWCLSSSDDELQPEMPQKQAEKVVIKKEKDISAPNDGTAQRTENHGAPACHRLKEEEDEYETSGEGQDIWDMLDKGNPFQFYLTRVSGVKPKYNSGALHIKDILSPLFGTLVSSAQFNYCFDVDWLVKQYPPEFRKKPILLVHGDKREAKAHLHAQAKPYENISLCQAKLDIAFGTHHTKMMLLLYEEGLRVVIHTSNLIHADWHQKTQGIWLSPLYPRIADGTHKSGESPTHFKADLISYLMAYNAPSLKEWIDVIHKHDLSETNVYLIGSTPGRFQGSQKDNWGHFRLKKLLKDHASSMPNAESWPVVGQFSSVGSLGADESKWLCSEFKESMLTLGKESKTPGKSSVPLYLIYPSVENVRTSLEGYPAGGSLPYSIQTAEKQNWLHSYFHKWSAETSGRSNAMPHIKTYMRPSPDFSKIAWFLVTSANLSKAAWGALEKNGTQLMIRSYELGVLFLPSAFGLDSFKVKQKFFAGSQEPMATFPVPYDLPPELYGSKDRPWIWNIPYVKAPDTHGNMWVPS
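E. coli-derived human Tdp1, 1 nM final. Cpd preinc 15 min RT; substrate 15 nM final, 5 min RT; AS bead mix 10 ug/ml final, 10 min RT. Signal loss = tyrosine-FITC cleavage. No-enzyme wells = max signal.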
HepG2 viability = kills HepG2 cells in TGF-b inhibitor counter-screen | HepG2 CAGA-GFP viability, ATP luminescence, 18 h | Potency, µM (highest dose often 46.1 µM), for the others: at the highest dose activity change, negative = cytotoxicity, most hits filed as cytotoxic | actives 0.76% (n = 410,000) | AID 588856; also: potency is read from the fitted curve at half-maximal effect
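HepG2 CAGA-GFP cells (1000/well, DMEM with 1% FBS) received compound, then TGF-beta at 500 pg/mL final, and were incubated 18 hours at 37 degrees C. Viability was read by CellTiter-Glo luminescence. Media-only wells were set as complete cell-killing and DMSO as no toxicity.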
* hit, by the source's call; i = inactive; ? = inconclusive; . = no result shown; [ ] = remark or other dose. Unless noted, calls follow the shape of the dose curve; as a rule, active = well fitted curve in the direction sought with a large enough effect; inconclusive = small, poorly fitted or top-dose-only effect, or another doubt; inactive = no such curve, though single readings can be large; an effect the other way counts as inactive or inconclusive.

SMILES	TGFb inhibitor	DT40 TDP1 no CPT	IL-1B inflam inh	DT40 TDP1 CPT	TDP1 block	HepG2 viability
COc1ccc(-c2cn3c(n2)sc2cc(C(=O)Nc4ccc(C)cc4C)ccc23)cc1	-15.4%	?	.	-29.6%	0.0%	-14.0%
O=C(CNc1cccc2ccccc12)c1ccc([N+](=O)[O-])cc1	?	13µM*	-5.4	14.6µM*	-2.6%	13.0%
COc1ccc(NC(=O)C2(C)CCN2C(=O)Cc2ccc(Cl)cc2Cl)cc1OC (stereo not drawn)	?	20.6µM*	-19.2	18.4µM*	.	-28.6%
CCN(CC)C(=O)c1cccc(-c2csc(C(O)c3cccc(OC)c3)n2)c1 (stereo not drawn)	-26.1%	4.61µM*	-17.5	23.1µM*	.	-32.3%
CCN(C(=O)c1coc(=O)c(Br)c1)c1ccc2c(c1)OCO2	-4.1%	1.03µM*	-10.6	1.46µM*	0.0%	-1.1%
COC(=O)C/C=C\[C@@H](C)[C@@H](/C=N\O[C@@H](C)c1cn([C@H]2COC[C@H]2O)nn1)NS(=O)(=O)c1ccc(C)cc1	.	.	.	.	-0.5%[21 µM]	.
CCCCN1C(=O)c2ccc(C(=O)OCC(=O)N3CCN(c4ccccc4)CC3)cc2C1=O	-1.3%	-2.9%	9.9	-25.7%	0.6%	-8.4%
CCOc1ccc(NC(=O)CCc2nnc3n(C)c(=O)c4sccc4n23)cc1	17.3%	-13.7%	.	-5.4%	-0.9%	-0.1%
O=C(c1ccc(Cl)c(S(=O)(=O)NCc2ccco2)c1)N1CCN(c2ccc(F)cc2)CC1	-6.4%	23.1µM*	-2.2	16.4µM*	6.0%	-4.8%
O=C(CNc1ccccc1)c1ccc([N+](=O)[O-])cc1	4.5%	16.4µM*	3.1	14.6µM*	7.9%	6.6%
c1ccc(COn2nnc3ccccc32)c(COn2nnc3ccccc32)c1	-5.8%	10.3µM*	?	18.4µM*	8.7%	4.1%
CCCc1cc(=O)[nH]c(SCC(=O)Nc2ccc([N+](=O)[O-])cc2C#N)n1	-7.8%	-28.7%	17.5	?	4.7%	-12.4%
C[C@H](NC(=O)[C@@H](N)Cc1ccc(O)cc1)C(=O)NCC(=O)N[C@H]1CSSC[C@@H](C(=O)O)NC(=O)[C@H](CO)NC(=O)[C@H]([C@@H](C)O)NC(=O)[C@H](Cc2ccccc2)NC(=O)[C@H]([C@@H](C)O)NC(=O)[C@H](CCCCN)NC(=O)[C@@H](Cc2c[nH]c3ccccc23)NC(=O)[C@H](Cc2ccccc2)NC(=O)[C@H](Cc2ccccc2)NC(=O)[C@H](CC(N)=O)NC(=O)[C@H](CCCCN)NC1=O	.	.	.	.	8.9%	.
CCc1cccc(NC(=O)Cn2c(=O)n(CC3CCC(C(=O)NCCc4ccccc4)CC3)c(=O)c3ccccc32)c1 (stereo not drawn)	?	13µM*	.	20.6µM*	-7.5%	-2.8%
COc1ccc(N2CCN(C(=O)CSc3ncccc3-c3nc4ccccc4[nH]3)CC2)cc1	-7.1%	29.1µM*	7.2	18.4µM*	4.7%	-1.1%
CN(C)c1nccc(N(Cc2ccccc2)Cc2ccccc2)c1C#N	?	29.1µM*	-12.5	18.4µM*	-2.0%	0.7%
O=C(O)/C=C\C(=O)Nc1ccc(F)c(F)c1F	-4.4%	-0.8%	4.2	3.4%	0.0%	1.5%
Cc1ccc2nc(NCc3ccccc3)c(C#N)cc2c1	9.3%	0.0%	29.9	1.6%	.	8.6%
Cc1ccc(C)c(N2CCN(c3ncnc4c3cnn4-c3ccccc3)CC2)c1	10.9%	?	18.8	?	5.9%	9.4%
CCc1nc2c(OCc3ccccc3C)cccn2c1N(C)C(=O)c1ccc(C)cc1	?	16.4µM*	-6.0	18.4µM*	.	-30.5%
Cc1cccnc1CNC(=O)C1(C)CCCN1CC(C)C (stereo not drawn)	-23.4%	14.6µM*	52.5	14.6µM*	.	-23.2%
CCCS(=O)(=O)NC(=O)C1(C)CCCN(C(=O)c2c(-c3ccccc3)noc2C)C1 (stereo not drawn)	-5.9%	-4.1%	22.3	-12.4%	.	0.9%
CCCCN1Cc2c(nc3cc(-c4ccco4)[nH]n3c2=O)C1=O	12.3%	-4.1%	24.9	-1.5%	0.0%	19.6%
C(/CCc1ccccc1)=N\Nc1nc2ccccc2[nH]1	?	18.4µM*	19.9	?	11.4%	-0.6%
CC(=O)Nc1ccc(N=Nc2c(C)[nH]n(C(N)=S)c2=O)cc1	-6.8%	-13.3%	-6.6	-16.0%	-5.3%	-0.9%
SMILES	TGFb inhibitor	DT40 TDP1 no CPT	IL-1B inflam inh	DT40 TDP1 CPT	TDP1 block	HepG2 viability
CC(NC(=O)Cn1cccc1C(=O)c1ccccc1)c1ccc2c(c1)OCCO2 (stereo not drawn)	12.3%	-11.0%	-8.6	-19.0%	0.0%	4.9%
COc1cc(CN(C)CC2CCCN(CCc3cccc(C(F)(F)F)c3)C2)ccc1O (stereo not drawn)	-10.2%	23.1µM*	?	?	.	-34.9%
COc1ccc(CCNC(=O)C(=O)Nc2ccc3c(c2)OCO3)cc1OC	21.2%	-11.5%	7.8	5.1%	6.0%	2.5%
COc1ccc(CNC(=O)C(c2ccco2)N(C(=O)c2snc(C(N)=O)c2N)c2cccc(OC)c2)cc1 (stereo not drawn)	-1.0%	-10.6%	91.7	7.0%	5.9%	-13.1%
O=C(NC1CCN(C(=O)NCc2ccccc2)CC1)c1ccc(F)cc1	21.6%	-11.6%	18.1	-1.6%	-3.3%	0.1%
CCc1cc2c(=O)[nH]c(N3CCCC3)nc2s1	36.7%	-6.5%	-14.0	-0.5%	1.3%	6.7%
COc1ccccc1-c1c(C)nn2c(N3CCCCCC3)cc(C)nc12	11.2µM*	18.4µM*	-77.2*	16.4µM*	0.0%	-41.4%
O=C(CSc1n[nH]c(=O)n1Cc1ccccc1)Nc1ccc(N2CCOCC2)cc1	-2.9%	-2.8%	13.4	-14.4%	-8.7%	-29.0%
Cc1cccc(-c2sc(Nc3ccccc3)n[n+]2-c2ccc(F)cc2)c1	2.5%	9.2µM*	11.9	7.31µM*	.	-15.0%
CCOC(=O)c1cnc(-n2nc(C)cc2C)nc1NNc1nc(-c2ccccc2)cc(-c2ccccc2)n1	-6.3%	3.26µM*	22.9	3.66µM*	8.1%	-16.6%
CCCCC(=O)Nc1sc2c(c1-c1nc3ccccc3s1)CCN(C(C)=O)C2	.	.	.	.	5.4%	.
COc1ccc(Cc2c(-c3cccc(Cl)c3)nc3c(C)cc(Br)cn23)c(C)c1	?	2.59µM*	?	2.59µM*	.	-30.8%
CC1Cc2ccccc2N1c1ncnc(N)c1[N+](=O)[O-] (stereo not drawn)	?	1.46µM*	-91.9*	4.11µM*	2.4%	-16.6%
Cc1ccc(-c2noc(CSc3nnc(-c4ccncc4)n3-c3ccc(C)cc3)n2)cc1	0.3%	16.4µM*	-0.4	20.6µM*	2.9%	-15.9%
